Compound activity from PubChem.
ELG1 genotox = inducers of genotoxicity in HEK293T ELG1-luciferase cells. Potency, µM (doses to about 46 µM), for inactives: top-dose activity change, positive = activation, actives largely listed as activators. HEK293T ELG1-luciferase reporter, luminescence, 16 h. 1.3% of 330,000 active; further: % of control where 0% means no effect; nearly all actives have a fitted effect of over 60% in size
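Cells (2,000/well) expressing the ELG1-luciferase fusion are dosed by pin tool and kept 16 hr at 37 °C, 5% CO2. Signal comes from ONE-Glo luciferase reagent after 30 min at room temperature.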
ELG1 DNA repair = inhibitors of ELG1-dependent DNA repair in HEK293T cells | HEK293T ELG1-luciferase reporter, luminescence, 16 h; DNA damage induced by 5-fluorouridine | Potency, µM (top dose mostly 46.1 µM), without a hit: at the top dose activity change, negative = inhibition, actives largely listed as inhibitors | 2.3% of 330,000 active; further: on the % scale 0 is the no-effect control and ±100 the full control effect; nearly all actives have a fitted effect of over 55% in size
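5-Fluorouridine DNA damage + compound/DMSO, 2,000 cells/well, 16 h, 37 °C/5% CO2. ONE-Glo, 30 min RT, luminescence. Readout = decrease in reporter signal.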
NPC1 promoter act = activators of NPC1 promoter | Huh7 NPC1 promoter luciferase reporter, 24 h | 2.4% of 320,000 active | Potency, µM (highest dose often 9.22 µM), without a hit: top-dose activation, usual class: activators; further: % of control where 0% means no effect; nearly all actives have a fitted effect of over 60% in size
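Readout is luciferase luminescence, reflecting NPC1 promoter activation in stably transfected Huh7 cells after 24 h compound exposure at 37 °C in reduced-serum medium with 10% FBS.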
FLuc modulator = counter-screen for miR-21 project: firefly luciferase inhibitors or activators; purified FLuc, Km substrates, luminescence inhibition; Potency, µM (top dose mostly 57.5 µM), inactives show at the top dose activity change, negative = inhibition, most hits filed as inhibitors; 6.9% of 360,000 active;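 further: plate controls were vehicle for no effect and reference inhibitor for full effect; nearly all actives have a fitted effect of over 55% in size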
Target sequence (P08659 whole entry, looked up): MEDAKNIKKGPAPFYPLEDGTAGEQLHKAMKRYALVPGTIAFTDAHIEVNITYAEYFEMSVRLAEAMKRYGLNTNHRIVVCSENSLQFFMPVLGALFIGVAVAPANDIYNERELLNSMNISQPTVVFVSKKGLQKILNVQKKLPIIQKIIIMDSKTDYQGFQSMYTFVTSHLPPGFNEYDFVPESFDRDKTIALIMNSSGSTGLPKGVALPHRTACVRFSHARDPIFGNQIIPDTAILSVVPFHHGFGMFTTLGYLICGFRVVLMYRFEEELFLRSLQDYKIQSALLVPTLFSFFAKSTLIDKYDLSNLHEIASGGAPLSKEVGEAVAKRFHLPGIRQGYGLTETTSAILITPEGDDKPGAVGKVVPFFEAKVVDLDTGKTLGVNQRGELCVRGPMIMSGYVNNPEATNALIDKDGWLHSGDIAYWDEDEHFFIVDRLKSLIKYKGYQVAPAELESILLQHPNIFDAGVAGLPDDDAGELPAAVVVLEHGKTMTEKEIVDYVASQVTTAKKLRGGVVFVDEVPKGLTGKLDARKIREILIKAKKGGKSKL
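Biochemical qHTS of compounds, final roughly 60 µM downward over six points, against 10 nM purified firefly luciferase using Km concentrations of substrates (10 uM D-luciferin, 10 uM ATP) in Tris acetate pH 7.5 buffer; luminescence output.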
Rab9 promoter act = activators of Rab9 promoter; Huh7 Rab9 promoter-luciferase reporter, luminescence, 24 h; Potency, µM (titrated, usually from 9.22 µM), without a hit: at the highest dose activation, negative = inhibition, actives largely listed as activators; 2.8% of 320,000 active; further: % of control where 0% means no effect; nearly all actives have a fitted effect of over 60% in size
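Cells were plated at 1500 per well in reduced-serum medium with 10% FBS and left 2 h. Compound in DMSO was then added for 24 h at 37 °C. Reporter signal was read by luminescence after 10 min with luciferase detection reagent.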
SMN2 splice up = enhancers of SMN2 splice variant expression; Potency, µM (highest dose often 46.1 µM), without a hit: top-dose activity change, positive = activation, actives largely listed as activators; 2.8% of 210,000 active; HEK293 SMN2-luciferase splicing reporter, luminescence, 30-36 h; AID 1458; further: % of control where 0% means no effect; nearly all actives have a fitted effect of over 55% in size
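qHTS luciferase splicing reporter: luminescence rises when SMN2 exon 7 is included in transfected HEK293 cells. Compound exposure lasted 30-36 h at 37C, with 4.5 mM final sodium butyrate as control, followed by a ONE-Glo read.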
Starred values were filed as active, the others as inactive; ? = inconclusive; · = no result shown; [ ] = remark or other dose. This is a sample that favours compounds with a hit; in the whole collection about 9.2% have one here. The call rests on the fitted dose curve; in most records, active means well fitted curve in the direction sought with a large enough effect; inconclusive means small, poorly fitted or top-dose-only effect, or another doubt; inactive means no such curve, though single readings can be large; an effect the other way counts as inactive or inconclusive. Potency means the concentration at half of the fitted maximal effect.

SMILES | ELG1 genotox | ELG1 DNA repair | NPC1 promoter act | FLuc modulator | Rab9 promoter act | SMN2 splice up
Cc1nc2ccc(NC(=O)c3ccccc3)cc2s1 | ? | ? | 2.82µM* | 19µM* | 2.82µM* | 22.4µM*
COc1ccc(Cl)c(NC(=O)C/C(C)=N/NC(=O)CCc2ccccc2)c1 | -0.2% | 1.2% | 2.5% | 0.7% | -5.4% | ·
CNC(=O)Nc1ccccc1F | -4.9% | 2.5% | 0.3% | -1.3% | -5.4% | -1.1%
CC(=O)Nc1cccc(Oc2nc(-c3ccccn3)nc3ccccc23)c1 | -14.8% | 0.0% | -6.3% | 15.1µM* | -0.7% | ·
Cc1ccc(S(=O)(=O)N2CCC[C@H]2C(=O)OCc2cc(=O)oc3cc(C)ccc23)cc1 | -1.4% | 8.9% | · | · | · | ·
COc1cc2sc(-c3ccc(S(C)(=O)=O)cc3)c(C(=O)NCc3ccc(C)o3)c2cc1OC | -4.9% | 18.3µM* | · | · | · | ·
COc1ccc(NC(=O)N(Cc2cc3cc(OC)ccc3[nH]c2=O)CC2CCCO2)cc1 (configuration not stated) | -5.9% | 10.3µM* | -0.2% | -6.4% | 4.4% | 5.9%
O=C(/C=C/c1ccco1)Nc1ccccc1N1CCCCC1 | -11.2% | -22.5% | -2.3% | 0.9% | -0.8% | -7.0%
Cc1ccc(NC(=O)c2cc(-c3ccco3)on2)cc1 | ? | ? | -0.8% | 2.13µM* | -0.9% | -7.3%
Cc1ccc(C(=O)C(NC(=O)c2ccco2)N2CCOCC2)cc1 (configuration not stated) | 18.4µM* | ? | ? | -10.8% | ? | 12.6µM*
COC(=O)c1sccc1NC(=O)Nc1ccc(OC)c(OC)c1 | -2.6% | -45.2% | -0.6% | ? | -0.9% | ·
CC(=O)OCC(=O)Nc1c(C)cc(C)cc1C | 1.1% | 11.7% | -6.2% | 1.5% | 6.7% | 1.1%
CC1CCN(C(=O)Cn2nnc(-c3cccs3)n2)CC1 | ? | ? | 3.55µM* | ? | 2.24µM* | ·
Cc1cc(NC(=O)/C=C/c2ccccc2)no1 | ? | ? | ? | 12µM* | 2.82µM* | ?
CCOc1ccc(NC(=O)c2nnn(CC(=O)Nc3ccccc3OC)c2N)cc1 | 5.6% | ? | 18.0% | 2.69µM* | 19.3% | -1.3%
COCC1CCN(C(=O)c2cc(COc3cncc(Cl)c3)on2)C1 (configuration not stated) | -4.6% | ? | -1.7% | 0.0% | 2.6% | ·
O=C(c1cc(-c2cccc(O)c2)on1)N1CCOCC1 | 2.91µM* | ? | ? | 6.75µM* | ? | ?
CCOc1ccc(NC(=O)Cn2c(=O)n(-c3ccc(C)cc3)c(=O)c3cc(OC)c(OC)cc32)cc1 | · | · | · | -1.2% | · | 8.3%
O=C(COC(=O)CC1CCCC1)Nc1cc2c(cc1Cl)C(=O)c1ccccc1C2=O | 14.6µM* | ? | 3.55µM* | 13.5µM* | 6.31µM* | ?
O=CC(=O)c1ccccc1 | 9.8% | ? | 4.8% | -0.4% | 1.0% | 7.1%
CCOc1ccc(-c2nc(CSCC(=O)NC3CC3)c(C)o2)cc1 | -0.2% | 13.8% | 1.0% | ? | -23.7% | ·
CC(C)CNS(=O)(=O)c1cc(C(=O)OCC(=O)c2ccc3c(c2)OCCO3)c(Cl)cc1Cl | 4.3% | -1.8% | -1.0% | 12µM* | -14.2% | -8.2%
CCOC(=O)C1CCN(C(=O)c2cc3cc4cc(OC)ccc4nc3o2)CC1 | 8.9% | ? | ? | ? | 3.16µM* | 11.2µM*
Cc1ccc(/C(N)=N/OC(=O)c2ccc3c(c2)OCO3)cc1 | ? | ? | 3.16µM* | 2.13µM* | 2.82µM* | 12.6µM*
Nc1[nH]c(N=NC(=O)c2ccc(F)cc2)c2ccccc12 | ? | ? | ? | 7.57µM* | 3.98µM* | ·
SMILES | ELG1 genotox | ELG1 DNA repair | NPC1 promoter act | FLuc modulator | Rab9 promoter act | SMN2 splice up
COC(=O)C1=C(C(=O)OC)[C@]2([C@H]3CCCCN[C@@H](Cc4ccccc4)C(=O)N3Cc3ccccc3)C=C[C@H]1O2 | -0.4% | -1.7% | · | · | · | ·
CCC(C)(C)c1ccc(OCC(=O)Nc2ccncc2)cc1 | -0.7% | 5.8% | 0.2% | 7.57µM* | -3.0% | ·
CCOC(=O)/C(=N\Nc1ncnc2ccccc12)c1ccc(OC)cc1 | ? | ? | 3.55µM* | 5.36µM* | 3.16µM* | ·
COc1cccc(CN2CCN(Cc3cccc4nonc34)CC2CCO)c1 (configuration not stated) | -0.8% | 8.9% | -3.9% | 1.5% | -4.5% | ·
CSCCCN1CCC(n2nccc2NC(=O)CCCc2ccccc2)CC1 | -4.1% | 3.3% | -0.3% | 0.2% | -0.2% | ·
COc1ccc(N(CC2CO2)S(=O)(=O)c2ccccc2)cc1 (configuration not stated) | 1.0% | 16.2% | -0.2% | 3.1% | -3.4% | ·
CCc1ccc(OCC(=O)NC2CCCCC2)c(Br)c1 | 7.8% | 12.3% | -1.8% | 2.8% | 5.0% | ·
CCCCCCCC/C=C\CCCCCCCC(=O)NCCCC(=O)O | · | · | · | · | · | -0.6%
CCC1(c2ccccc2)NC(=O)N(CC(=O)Nc2cc(S(=O)(=O)N3CCCCC3)ccc2OC(C)C)C1=O (configuration not stated) | 3.4% | -16.3% | -5.0% | 0.0% | 0.0% | ·
Cc1c(C(=O)OCC2CCCCC2)[nH]c2c1C(=O)CC(c1ccccc1Cl)C2 (configuration not stated) | · | · | · | 4.2% | · | -8.7%
CCN1C(=NCCCOC(C)C)N[C@@H](CCc2ccccc2)[C@H](C(=O)NCCCOC(C)C)[C@H]1C | -2.6% | ? | -1.5% | 0.6% | -7.4% | ·
O=C(Nc1ccc2c(c1)OCO2)c1n[nH]c(=O)c2ccccc12 | ? | ? | 2.82µM* | ? | 3.55µM* | ·
Cc1ccc(C)c(Nc2c(F)c(F)c(F)c(F)c2C(=O)O)c1 | 4.8% | -9.9% | 0.4% | 15.1µM* | -2.2% | -1.6%
COc1cccc(NC(=O)CSC2=C(C#N)C(c3ccco3)C3=C(CCCC3=O)N2)c1 (configuration not stated) | 0.6% | -22.4% | 3.3% | -30.8%[2.3 µM] | 0.5% | 24.3%
CCCn1nc2cc(C(=O)NCCc3cccs3)ccc2c1OCC | 14.5% | ? | ? | ? | ? | 15.8µM*
COc1ccc(-c2nc3ccccc3n2OC(C)C(=O)O)cc1 (configuration not stated) | ? | ? | -1.8% | 10.7µM* | -0.4% | ·
CC/C(=N/Nc1ccccc1)c1cnnc(-c2ccccc2)n1 | ? | 26.4% | -8.1% | 0.4% | -8.1% | 9.4%
CCC(OC(=O)C1=Cc2ccccc2OC1)C(=O)NCc1ccco1 (configuration not stated) | -5.6% | -7.7% | -4.5% | 4.9% | -2.4% | ·
CCN(CC)c1ccc(NC2=C(Cl)C(=O)c3ccccc3C2=O)cc1 | 2.91µM* | ? | -37.7% | 12µM* | -35.0% | -109.3%
Cc1ccc(-n2c(C)c(C)c3c(NCCCO)ncnc32)cc1 | ? | ? | 2.82µM* | 19µM* | 2.51µM* | ·
Cc1ccc(NC(=O)/C(Cl)=C\c2ccccc2)cc1 | -5.4% | 0.0% | -4.6% | -0.4% | 6.8% | 1.6%
CN1CCCC(OC(=O)c2ccc(C#N)cc2)C1 (configuration not stated) | 2.3% | ? | -1.1% | 1.2% | 5.3% | ·
CN(C(=O)c1ccc2c(Cl)c3c(nc2c1)CCC3)c1ccccc1 | ? | ? | ? | 21.3µM* | ? | ·
CCCCc1nn2c(=O)cc(COC(=O)c3cccc(NC(=O)CCc4ccccc4)c3)nc2s1 | · | · | · | -2.7% | · | ·
O=C(O)c1cccc(NC(=O)c2ccc3c(c2)C(=O)N(CC2CCCO2)C3=O)c1 (configuration not stated) | 0.9% | -1.6% | 4.5% | 0.477µM* | 1.1% | 3.6%
Nc1ccc2nc3c(=O)n(C4CCCCC4)c(=O)[nH]c3nc2c1 | ? | ? | ? | 12µM* | ? | ·
COc1ccc(NC(=O)Nc2ccc3nccnc3c2)cc1 | 13.0% | ? | 3.16µM* | 4.26µM* | 0.398µM* | ?
